KB-3-1 cytotox = KB-3-1 parental cell cytotoxicity; AID 1347075; 1.4% of 400,000 active; Potency, µM (highest dose often 46.1 µM), actives largely listed as cytotoxic; KB-3-1 viability, CellTiter-Glo ATP luminescence, 72 h; also: nearly all actives have a fitted effect of over 60% in size
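72 h, 37 °C compound treatment of KB-3-1 parental cells; CellTiter-Glo added, 10 min, luminescence read. Data corrected against DMSO-only plates and normalized before curve fitting.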
TDP1 cell CPT = DT40-hTDP1 cell growth loss with CPT; 12% of 420,000 active; chicken DT40 Tdp1-/-;hTDP1 cells + 20 nM CPT, ATP luminescence, 48 h; AID 686979; Potency, µM (series often up to 46.2 µM), without a hit: top-dose activity change, negative = growth inhibition, usual class: inhibitors; also: nearly all actives have a fitted effect of over 55% in size
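Cell growth measured by CellTiter-Glo luminescence after a minimum 48 h, 37 C compound exposure with 20 nM CPT in Tdp1-knockout DT40 cells stably expressing hTDP1, seeded 400/well; qHTS titration format.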
KB-V1 cytotox = KB-V1 MDR subline cytotoxicity. 3.4% of 400,000 active. KB-V1 MDR cells viability, CellTiter-Glo, 72 h. Potency, µM (doses to about 46.1 µM), actives largely listed as cytotoxic; also: nearly all actives have a fitted effect of over 60% in size
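Drug-selected KB-V1 cells, grown in DMEM lacking phenol red with 10% FBS, receive compound titrations; after three days at 37 degrees C, surviving cell ATP is quantified by CellTiter-Glo luminescence and responses normalized and curve-fitted.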
DT40 TDP1 no CPT = qHTS for Inhibitors of human tyrosyl-DNA phosphodiesterase 1 (TDP1): qHTS in cells in absence of CPT; DT40 Tdp1-/- hTDP1 cells, no CPT, ATP luminescence, 48 h; Potency, µM (top dose mostly 46.2 µM), without a hit: top-dose activity change, negative = growth inhibition, most hits filed as inhibitors; 15% of 420,000 active; AID 686978, 2013; also: nearly all actives have a fitted effect of over 55% in size
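Growth of hTDP1-complemented DT40 Tdp1-knockout cells is measured by ATP luminescence after at least 48 hr compound exposure at 37 °C, with DMSO substituting for the 20 nM CPT used in the parallel screen.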
HT1080-NT tox = kills 2HG-producing HT-1080-NT fibrosarcoma cells; Potency, µM (highest dose often 46.1 µM), for inactives: top-dose activity, negative = less viability, hits mostly cytotoxic; 1.6% of 360,000 active; HT-1080-NT fibrosarcoma viability, CellTiter-Glo ATP luminescence, 48 h;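 also: NT is the 2HG producing partner of a matched IDH1 knockdown line; 0% = DMSO-treated cells and -100% = media-only wells without cells; nearly all actives have a fitted effect of over 55% in size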
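Viability of the 2HG-overproducing fibrosarcoma line after 48 hours of compound exposure at 37 degrees C was determined by luminescence with CellTiter-Glo, and concentration-effect curves were then fitted and categorized.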
HT1080 IDH1KD tx = HT-1080 IDH1 knockdown cell toxicity (counter line) | 2% of 360,000 active | HT-1080 IDH1 knockdown viability, ATP luminescence, 48 h | Potency, µM (highest dose often 46.1 µM), inactives show top-dose activity, negative = toxicity, usual class: cytotoxic;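 also: 0% = DMSO wells and -100% = cell-free medium wells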
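Luminescent ATP read-out (CellTiter-Glo, 10 min at room temperature) after 48 h compound exposure at 37 °C gave viability of IDH1-knockdown HT-1080 cells. Activity was normalised to DMSO and cell-free wells, then fitted as concentration-response curves.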
* = called active by the depositor; i = inactive; ? = inconclusive; nt = no result given; [ ] = dose if it differs, or a comment. Sampled rows, rich in hits. Any-hit rate of the full collection: about 19%. Calls follow the shape of the dose curve; as a rule, active = well fitted curve in the direction sought with a large enough effect; inconclusive = small, poorly fitted or top-dose-only effect, or another doubt; inactive = no such curve, though single readings can be large; an effect the other way counts as inactive or inconclusive. Unless noted, % is scaled to controls: 0 for no effect and ±100 for the full control effect; potency is read from the fitted curve at half-maximal effect.

SMILES | KB-3-1 cytotox | TDP1 cell CPT | KB-V1 cytotox | DT40 TDP1 no CPT | HT1080-NT tox | HT1080 IDH1KD tx
COc1c(C)cc(C(O)c2ncc(-c3ccc(Cl)cc3)[nH]2)cc1C (stereo unspecified) | i | ? | i | ? | ? | ?
O=C(NCCCN1CCCC1)c1ccc2c(c1)N(Cc1cccc(Cl)c1)C(=O)c1ccccc1S2(=O)=O | i | ? | i | ? | -2.1% | -0.6%
CC(C)=CC(=O)O[C@@H]1Cc2cc3ccc(=O)oc3cc2OC1(C)C | ? | ? | ? | ? | ? | -8.2%
CCCOC(=O)c1ccc(NC(=O)CSC2=Nc3ccccc3C3CC=NN23)cc1 (stereo unspecified) | i | 23.1µM* | i | ? | -0.6% | -0.9%
CC1=C(C(=O)Nc2ccccc2C)C(c2cccs2)n2nc(SCc3ccccc3)nc2N1 (stereo unspecified) | i | 20.6µM* | i | 20.6µM* | nt | nt
COc1cc(CNC(=O)c2cnn(-c3ncc4c(n3)-c3ccccc3CC4)c2C)cc(OC)c1OC | nt | -2.4%[9.04 µM] | nt | -17.1% | nt | nt
CSC(=S)N/N=C(\C)c1ccc(Br)cc1 | i | ? | i | 2.91µM* | -20.0% | -23.3%
CCCCCCSc1ccc([C@H]2N[C@@](Cc3ccccc3)(C(=O)OC)[C@H]3C(=O)N(C)C(=O)[C@@H]23)cc1OC | i | ? | i | ? | 0.0% | 1.3%
Nc1[nH]c(C(=O)c2ccccc2)c(-c2ccc(F)cc2)c1C(=O)NCc1ccccc1 | i | -0.5% | i | -1.4% | 6.1% | 8.9%
O=[N+]([O-])c1ccc(N/N=C/c2c[nH]c3ccccc23)c(S(=O)(=O)Nc2ccc(Cl)cc2)c1 | ? | ? | ? | 23.1µM* | -2.0% | -22.5%
CCOC(=O)[C@]12CCCC=C1N(Cc1ccccc1)C(=O)[C@H](CC(=O)N1CCN(C(=O)c3ccco3)CC1)C2 | i | ? | i | -17.3% | -1.0% | 3.4%
[O-]/C(=C(\C(=S)Nc1ccc(SC(F)F)cc1)[n+]1ccccc1)c1cc(Cl)ccc1Cl | ? | 16.4µM* | ? | 16.4µM* | -5.2% | -19.5%
COc1ccc(C)cc1NC(=O)CN1C(=O)COc2ccc(C)cc21 | i | 0.1% | i | 0.1% | -9.6% | -7.1%
CSc1ccc(Cn2c(C)c(C(=O)NCc3ccc4c(c3)OCCO4)sc2=O)cc1 | i | ? | 18.4µM* | ? | 0.3% | -29.6%
OC(CN1CCOCC1)Cn1c2ccccc2c2ccccc21 (stereo unspecified) | i | 5.4% | i | ? | -2.8% | 6.4%
COC(=O)c1sccc1NC(=S)N1CCC(C(N)=O)CC1 | i | 13.6% | i | 2.9% | 9.0% | -3.7%
OC(COC1CCCCC1)CN1CCCCC1 (stereo unspecified) | i | -3.6% | i | 0.3% | 5.7% | 23.0%
COc1ccc(N2CCN(c3ccc(N4C(=O)COCC4=O)cc3[N+](=O)[O-])CC2)cc1 | i | ? | ? | 9.2µM* | -0.4% | -11.6%
Cc1ccc(-c2nnc(Nc3ccc(C(N)=O)cc3)c3ccccc23)cc1S(N)(=O)=O | i | 10.0% | ? | 0.1% | nt | nt
COc1ccc2c(c1)c(=O)cc(-c1ccccc1)n2C | i | -17.5% | i | -6.9% | -0.4% | 8.6%
O=C(NCc1cccnc1)C1CCCN(Cc2cnn(-c3ccccc3)c2-n2cccc2)C1 (stereo unspecified) | i | -26.0% | i | ? | -13.0% | -15.9%
Clc1ccc(-c2cc(C3CCNCC3)[nH]n2)cc1 | i | 23.1µM* | i | 25.9µM* | ? | -2.3%
Cc1ccc(-c2ccccc2NC(=O)C2C3C=CC(C3)C2C(=O)O)o1 (stereo unspecified) | i | -27.9% | i | -18.8% | 0.0% | -1.4%
Cc1nn(CCC(=O)Nc2cccc(C#N)c2)c(C)c1S(=O)(=O)N1CCCCC1 | i | ? | i | ? | -2.6% | 3.9%
CCNc1ncc2nc(-c3cccs3)c(=O)n(-c3ccc(OC)cc3)c2n1 | nt | -15.1% | nt | ? | nt | nt
SMILES | KB-3-1 cytotox | TDP1 cell CPT | KB-V1 cytotox | DT40 TDP1 no CPT | HT1080-NT tox | HT1080 IDH1KD tx
COc1ccc(S(=O)(=O)n2nc(-c3ccco3)nc2NCc2ccc(C(C)C)cc2)cc1 | i | 18.4µM* | i | 23.1µM* | nt | nt
O=C(Nc1nnc(SCc2cccc3ccccc23)s1)C1COc2ccccc2O1 (stereo unspecified) | i | -28.5% | ? | -11.2% | 9.2% | 24.4%
CCOC(=O)N1CCN(Cc2nc3c(c(=O)n(C)c(=O)n3C)n2CCCc2ccccc2)CC1 | ? | ? | 9.2µM* | -30.0% | -7.2% | -3.7%
C/C(Cn1nnc([N+](=O)[O-])n1)=N\NC(=O)c1ccncc1 | i | 16.4µM* | ? | 20.6µM* | 0.3% | -29.7%
CCC(C)(C)NC(=O)C(c1cccn1C)N(Cc1ccc(OC)cc1)C(=O)Cn1nnc2ccccc21 (stereo unspecified) | ? | ? | ? | ? | ? | -27.5%
CC(=O)c1ccc(NC(=S)NCCc2cccc(Cl)c2)cc1 | i | ? | i | ? | -11.2% | -13.1%
COc1cc(C2c3c(-c4ccccc4O)n[nH]c3C(=O)N2Cc2ccco2)ccc1OCC(C)C (stereo unspecified) | ? | ? | ? | 18.4µM* | nt | nt
O=C(c1ccc(O)cc1)c1ccc(C(=O)c2ccc(O)cc2)cc1 | i | -27.8% | ? | ? | -2.0% | -5.8%
COc1ccc(/C=N/Nc2ncnc3sc(C)c(C)c23)cc1 | i | 2.91µM* | i | 4.11µM* | -8.5% | -24.5%
O=C(O)C1CSC(c2coc3ccccc3c2=O)N1 (stereo unspecified) | i | 25.9µM* | i | ? | -28.8% | ?
O=C(CSc1nnc(-c2ccccc2F)o1)Nc1ccc(N2CCOCC2)cc1 | i | -2.1% | ? | 2.2% | 0.4% | 8.9%
CC(C)(C)c1ccc(C(O)c2ncc(-c3cccc(F)c3)[nH]2)cc1 (stereo unspecified) | ? | 14.6µM* | i | ? | ? | ?
CC1=C(C(=O)Nc2ccccc2C)C(c2ccccn2)n2nc(SCc3ccccc3F)nc2N1 (stereo unspecified) | nt | 6.51µM* | nt | 10.3µM* | nt | nt
COc1ccc(CNC(=O)c2cn(Cc3ccc(OC(C)=O)cc3)c(=O)s2)cc1 | i | ? | i | ? | 4.5% | 8.7%
O=C(CCl)NCCCN(C(=O)C(Cl)Cl)c1ccc([N+](=O)[O-])cc1 | i | 9.2µM* | ? | 13µM* | ? | ?
COc1cccc(CN2CCOc3ccc(C(O)c4cccnc4)cc3C2)c1 (stereo unspecified) | nt | -0.7%[9.04 µM] | nt | -1.5% | nt | nt
Cc1cccc(CNc2ccc(C(CC(N)=O)NC(=O)c3ccccc3)cc2[N+](=O)[O-])c1 (stereo unspecified) | i | ? | i | ? | -1.4% | -1.2%
